Each structure is given as a SMILES string. Structures can show the parent of a compound that is named as a salt. Values without a mark were called inactive.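 Rule for the calls: for the amine columns active = adjusted P below 0.05 in both replicates with a change the same way and a mean fold change under 0.8 or over 1.25; inactive = the rest.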

In one assay the test system is Klebsiella aerogenes DSM 30053. The experiment in a line: fold change of Cadaverine concentration vs plate DMSO controls (fold change (ratio)); higher = more amine produced, active = hit call of the paper (significant change in both replicates, either direction). Conditions: incubation time: 27 h, anaerobic, 37 °C. The essentials:
(§1)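 Anaerobic mGAM cultures of four gut bacterial strains were grown at 37 °C for 27 h in 80 µL wells, starting at OD 0.1 before 1:1 dilution. Compounds were at 20 µM final (sweeteners 50 µM). Whole cultures were extracted with cold acetonitrile/methanol containing 0.1% formic acid and centrifuged. Amines were quantified by LC–triple-quadrupole MS (dynamic MRM) against external calibration curves and drift-corrected within batch. Each value is the fold change versus plate DMSO controls, averaged over 2 biological replicates.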
In the case of `O=C(OCCOCCO)c1ccccc1Nc1cccc(C(F)(F)F)c1` [Etofenamate] (20 µM), the “fold change of Cadaverine concentration” value was 1.02.
For `CCCCOc1ccc(CC(=O)NO)cc1` [Bufexamac] (20 µM), the “fold change of Cadaverine concentration” value was 0.956.
Regarding `Cc1scc2c1N(C(=O)CN1CCN(C)CC1)c1ccccc1NC2=O` [Telenzepine dihydrochloride] (20 µM), the “fold change of Cadaverine concentration” value is 1.01.
The same measure, in the same setting: under `OC[C@H]1O[C@H](O[C@H]2O[C@H](CO)[C@@H](O)[C@H](O)[C@H]2O)[C@H](O)[C@@H](O)[C@@H]1O` [Trehalose] (50 µM) stands 1.06; under `NCCCC(O)(P(=O)(O)O)P(=O)(O)O` [Alendronate sodium] (20 µM), 1.01; under `CC(=O)Nc1ccc(CC(=O)O)cc1` [Actarit] (20 µM), 1.01.
The same measure, in the same setting: the figure for `CCCCc1cc2ccccc2c(OCCN(C)C)n1` [Dimethisoquin hydrochloride] (20 µM) is 0.994; for `CC[C@H]1OC(=O)C[C@@H](O)[C@H](C)[C@@H](O[C@@H]2O[C@H](C)[C@@H](O[C@H]3C[C@@](C)(O)[C@@H](O)[C@H](C)O3)[C@H](N(C)C)[C@H]2O)[C@@H](CC=O)C[C@@H](C)C(=O)/C=C/C(C)=C/[C@@H]1CO[C@@H]1O[C@H](C)[C@@H](O)[C@@H](OC)[C@H]1OC` [Tylosin] (20 µM) it is 1.02; for `CN(C)CCC=C1c2ccccc2C=Cc2ccccc21` [Cyclobenzaprine hydrochloride] (20 µM) it is 0.985.
As for `CC(=C(CCO)SSCC1CCCO1)N(C=O)Cc1cnc(C)nc1N` (stereo in doubt) [Fursultiamine hydrochloride] (20 µM), the “fold change of Cadaverine concentration” value is 0.986.
For the compound `CCOC(=O)O[C@]1(C(=O)OCCl)CC[C@H]2[C@@H]3CCC4=CC(=O)C=C[C@]4(C)[C@H]3[C@@H](O)C[C@@]21C` [Loteprednol etabonate] (20 µM), the “fold change of Cadaverine concentration” value was 1.01.
Same read-out and setting: the figure for `N[C@@H](CSCCCO)C(=O)O` [Fudosteine] (20 µM) is 1.01; for `CC1=C(C)C(=O)C(C(CCCCCC(=O)O)c2ccccc2)=C(C)C1=O` (stereo not drawn) [Seratrodast] (20 µM) it is 1.01.
`C[C@]12C=CC(=O)C=C1CC[C@@H]1[C@@H]2C(=O)C[C@@]2(C)[C@H]1CC[C@]2(O)C(=O)CO` [Prednisone] (20 µM): the “fold change of Cadaverine concentration” value is 1.02.

The test system of the next assay is Ruminococcus gnavus DSM 108212. The experiment in a line: fold change of 2-Phenylethylamine concentration vs plate DMSO controls (fold change (ratio)); higher = more amine produced, active = hit call of the paper (significant change in both replicates, either direction). The note with it: incubation time: 27 h, anaerobic, 37 °C. The essentials: as §1
As for `CN[C@H](CC(C)C)C(=O)N[C@H]1C(=O)N[C@@H](CC(N)=O)C(=O)N[C@H]2C(=O)N[C@H]3C(=O)N[C@H](C(=O)N[C@H](C(=O)O)c4cc(O)cc(O)c4-c4cc3ccc4O)[C@H](O)c3ccc(c(Cl)c3)Oc3cc2cc(c3O[C@@H]2O[C@H](CO)[C@@H](O)[C@H](O)[C@H]2O[C@H]2C[C@](C)(N)[C@H](O)[C@H](C)O2)Oc2ccc(cc2Cl)[C@H]1O` [Vancomycin hydrochloride] (20 µM), the “fold change of 2-Phenylethylamine concentration” value is 0.0538 (active).
On to `OC[C@H]1OC(O)[C@H](O)[C@H](O)[C@@H]1O` (stereo partly drawn) [D-allose] (50 µM), for which the “fold change of 2-Phenylethylamine concentration” value is 0.886.
In the case of `COC1=CC(=O)C[C@@H](C)[C@]12Oc1c(Cl)c(OC)cc(OC)c1C2=O` [Griseofulvin] (20 µM), the “fold change of 2-Phenylethylamine concentration” value was 0.98.
On the same count and under the same terms, the figure for `CN1CCN(CCCN2c3ccccc3Sc3ccc(C(F)(F)F)cc32)CC1` [Trifluoperazine dihydrochloride] (20 µM) is 0.964; for `CCCN(CCC)S(=O)(=O)c1ccc(C(=O)O)cc1` [Probenecid] (20 µM) it is 1.02; for `C#C[C@]1(O)CC[C@H]2[C@@H]3CCC4=CC(=O)CC[C@@H]4[C@H]3CC[C@@]21C` [Norethindrone] (20 µM) it is 1.04.
Still for that read-out and setting: under `NC(=O)c1ncn([C@@H]2O[C@H](CO)[C@@H](O)[C@H]2O)n1` [Ribavirin] (20 µM) stands 0.967.
Consider `Cc1c(O)cccc1C(=O)N[C@@H](CSc1ccccc1)[C@H](O)CN1C[C@H]2CCCC[C@H]2C[C@H]1C(=O)NC(C)(C)C` [Nelfinavir mesylate] (20 µM), for which the “fold change of 2-Phenylethylamine concentration” value was 0.894.
On to `CC1(C)S[C@@H]2[C@H](NC(=O)Cc3ccccc3)C(=O)N2[C@H]1C(=O)O` [Benzylpenicillin sodium] (20 µM), for which the “fold change of 2-Phenylethylamine concentration” value is 0.0471 (active).
Take `COC(=O)Nc1nc2cc([S+]([O-])c3ccccc3)ccc2[nH]1` (stereo not drawn) [Oxfendazole] (20 µM): the “fold change of 2-Phenylethylamine concentration” value was 0.999.
For `CCCc1nc(C)c2c(=O)nc(-c3cc(S(=O)(=O)N4CCN(CC)CC4)ccc3OCC)[nH]n12` [Vardenafil] (20 µM), the “fold change of 2-Phenylethylamine concentration” value is 1.07.
Regarding `NS(=O)(=O)c1cc(C(=O)O)cc(N2CCCC2)c1Oc1ccccc1` [Piretanide] (20 µM), the “fold change of 2-Phenylethylamine concentration” value was 1.23.
The same measure, in the same setting: under `C[C@H]1C[C@@H]2[C@H]([C@@H](O)C[C@@]3(C)[C@H]2CC[C@]3(O)C(=O)CO)[C@@]2(C)C=CC(=O)C=C12` [Methylprednisolone, 6-alpha] (20 µM) stands 1.03; under `Oc1ccc2ccccc2c1N=Nc1ccccc1` [Sudan I (1-phenylazo-2-hydroxynaphthalene)] (20 µM), 1.07.
On the same count and under the same terms, the figure for `CC(=O)OCC(=O)[C@@]1(O)CC[C@H]2[C@@H]3CCC4=CC(=O)CC[C@]4(C)[C@H]3[C@@H](O)C[C@@]21C` [Cortisol acetate] (20 µM) is 0.953; for `CCN(CC)CCNc1ccc(CO)c2sc3ccccc3c(=O)c12` [Hycanthone] (20 µM) it is 0.917; for `CC(=O)NC[C@H]1CN(c2ccc(N3CCOCC3)c(F)c2)C(=O)O1` [Linezolid] (20 µM) it is 0.119 (active).
The same measure, in the same setting: the figure for `NNC(=O)c1ccncc1` [Isoniazid] (20 µM) is 0.844.
On to `O=C(NCCO[N+](=O)[O-])c1cccnc1` [Nicorandil] (20 µM), for which the “fold change of 2-Phenylethylamine concentration” value is 1.
As for `CC(=O)[C@H]1CC[C@H]2[C@@H]3CC=C4C[C@@H](O)CC[C@]4(C)[C@H]3CC[C@]12C` [Pregnenolone] (20 µM), the “fold change of 2-Phenylethylamine concentration” value is 1.
Turning to `OC[C@@H](O)[C@@H](O)[C@H](O)[C@H](O)CO` [Mannitol] (50 µM), the “fold change of 2-Phenylethylamine concentration” value is 0.976.
For the compound `CC[C@@]1(O)C(=O)OCc2c1cc1n(c2=O)Cc2cc3c(CN(C)C)c(O)ccc3nc2-1` [Topotecan] (20 µM), the “fold change of 2-Phenylethylamine concentration” value is 1.01.
`CCCCc1ncc(/C=C(\Cc2cccs2)C(=O)O)n1Cc1ccc(C(=O)O)cc1` [Eprosartan mesylate] (20 µM): the “fold change of 2-Phenylethylamine concentration” value is 1.02.
As for `CCN(CC)CC(=O)Nc1c(C)cccc1C` [Lidocaine hydrochloride] (20 µM), the “fold change of 2-Phenylethylamine concentration” value is 1.05.
With `CC(C)c1nc(CN(C)C(=O)N[C@H](C(=O)N[C@@H](Cc2ccccc2)C[C@H](O)[C@H](Cc2ccccc2)NC(=O)OCc2cncs2)C(C)C)cs1` [Ritonavir] (20 µM), the “fold change of 2-Phenylethylamine concentration” value was 0.939.
As for `O=C(OCCOCCO)c1ccccc1Nc1cccc(C(F)(F)F)c1` [Etofenamate] (20 µM), the “fold change of 2-Phenylethylamine concentration” value was 0.861.
Turning to `CCCCOc1ccc(CC(=O)NO)cc1` [Bufexamac] (20 µM), the “fold change of 2-Phenylethylamine concentration” value is 1.07.
Take `Cc1scc2c1N(C(=O)CN1CCN(C)CC1)c1ccccc1NC2=O` [Telenzepine dihydrochloride] (20 µM): the “fold change of 2-Phenylethylamine concentration” value was 0.964.
For `OC[C@H]1O[C@H](O[C@H]2O[C@H](CO)[C@@H](O)[C@H](O)[C@H]2O)[C@H](O)[C@@H](O)[C@@H]1O` [Trehalose] (50 µM), the “fold change of 2-Phenylethylamine concentration” value was 1.15.
As to `NCCCC(O)(P(=O)(O)O)P(=O)(O)O` [Alendronate sodium] (20 µM), the “fold change of 2-Phenylethylamine concentration” value is 1.05.
With `CC(=O)Nc1ccc(CC(=O)O)cc1` [Actarit] (20 µM), the “fold change of 2-Phenylethylamine concentration” value was 0.944.
With `CCCCc1cc2ccccc2c(OCCN(C)C)n1` [Dimethisoquin hydrochloride] (20 µM), the “fold change of 2-Phenylethylamine concentration” value is 0.96.
For the compound `CC[C@H]1OC(=O)C[C@@H](O)[C@H](C)[C@@H](O[C@@H]2O[C@H](C)[C@@H](O[C@H]3C[C@@](C)(O)[C@@H](O)[C@H](C)O3)[C@H](N(C)C)[C@H]2O)[C@@H](CC=O)C[C@@H](C)C(=O)/C=C/C(C)=C/[C@@H]1CO[C@@H]1O[C@H](C)[C@@H](O)[C@@H](OC)[C@H]1OC` [Tylosin] (20 µM), the “fold change of 2-Phenylethylamine concentration” value was 0.105 (active).
With `CN(C)CCC=C1c2ccccc2C=Cc2ccccc21` [Cyclobenzaprine hydrochloride] (20 µM), the “fold change of 2-Phenylethylamine concentration” value is 0.921.
For `CC(=C(CCO)SSCC1CCCO1)N(C=O)Cc1cnc(C)nc1N` (stereo in doubt) [Fursultiamine hydrochloride] (20 µM), the “fold change of 2-Phenylethylamine concentration” value is 0.967.
On the same count and under the same terms, under `CCOC(=O)O[C@]1(C(=O)OCCl)CC[C@H]2[C@@H]3CCC4=CC(=O)C=C[C@]4(C)[C@H]3[C@@H](O)C[C@@]21C` [Loteprednol etabonate] (20 µM) stands 1.02.
Still for that read-out and setting: the figure for `N[C@@H](CSCCCO)C(=O)O` [Fudosteine] (20 µM) is 1.03; for `CC1=C(C)C(=O)C(C(CCCCCC(=O)O)c2ccccc2)=C(C)C1=O` (stereo not drawn) [Seratrodast] (20 µM) it is 0.899.
Consider `C[C@]12C=CC(=O)C=C1CC[C@@H]1[C@@H]2C(=O)C[C@@]2(C)[C@H]1CC[C@]2(O)C(=O)CO` [Prednisone] (20 µM), for which the “fold change of 2-Phenylethylamine concentration” value was 1.02.

These data come from the supplement of paper PMC12494721.
